Experiments:
Test in all cases: log2 ratio of Biotin-Ahx-Ub-VS probe labelling (fragment/DMSO); higher = less target engagement (more negative = stronger competition), active = hit call of the paper (q ≤ 0.05, log2 ratio ≤ -1)
Details in all cases: compound concentration: 200 uM; treatment time: 3 h
[1] = target: USP34 (UniProt Q70CQ2)
How it was run: (§1)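 Each value is an average log2 ratio of fragment to vehicle, tested by unpaired t-test. The underlying Spectronaut label-free quantities were global-median-normalised, and only proteins with ≥2 unique peptides were included. Triplicate HEK293T lysate samples (495 µg) were exposed to fragment at 200 µM or vehicle for 3 h, then to Biotin-Ahx-Ub-VS at 0.5 µM final for 1 h, before NeutrAvidin enrichment of labelled DUBs, LysC and trypsin digestion, and diaPASEF LC-MS/MS.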

[2] = target: T1, USP36 (UniProt Q9P275)
T1 sequence (whole entry): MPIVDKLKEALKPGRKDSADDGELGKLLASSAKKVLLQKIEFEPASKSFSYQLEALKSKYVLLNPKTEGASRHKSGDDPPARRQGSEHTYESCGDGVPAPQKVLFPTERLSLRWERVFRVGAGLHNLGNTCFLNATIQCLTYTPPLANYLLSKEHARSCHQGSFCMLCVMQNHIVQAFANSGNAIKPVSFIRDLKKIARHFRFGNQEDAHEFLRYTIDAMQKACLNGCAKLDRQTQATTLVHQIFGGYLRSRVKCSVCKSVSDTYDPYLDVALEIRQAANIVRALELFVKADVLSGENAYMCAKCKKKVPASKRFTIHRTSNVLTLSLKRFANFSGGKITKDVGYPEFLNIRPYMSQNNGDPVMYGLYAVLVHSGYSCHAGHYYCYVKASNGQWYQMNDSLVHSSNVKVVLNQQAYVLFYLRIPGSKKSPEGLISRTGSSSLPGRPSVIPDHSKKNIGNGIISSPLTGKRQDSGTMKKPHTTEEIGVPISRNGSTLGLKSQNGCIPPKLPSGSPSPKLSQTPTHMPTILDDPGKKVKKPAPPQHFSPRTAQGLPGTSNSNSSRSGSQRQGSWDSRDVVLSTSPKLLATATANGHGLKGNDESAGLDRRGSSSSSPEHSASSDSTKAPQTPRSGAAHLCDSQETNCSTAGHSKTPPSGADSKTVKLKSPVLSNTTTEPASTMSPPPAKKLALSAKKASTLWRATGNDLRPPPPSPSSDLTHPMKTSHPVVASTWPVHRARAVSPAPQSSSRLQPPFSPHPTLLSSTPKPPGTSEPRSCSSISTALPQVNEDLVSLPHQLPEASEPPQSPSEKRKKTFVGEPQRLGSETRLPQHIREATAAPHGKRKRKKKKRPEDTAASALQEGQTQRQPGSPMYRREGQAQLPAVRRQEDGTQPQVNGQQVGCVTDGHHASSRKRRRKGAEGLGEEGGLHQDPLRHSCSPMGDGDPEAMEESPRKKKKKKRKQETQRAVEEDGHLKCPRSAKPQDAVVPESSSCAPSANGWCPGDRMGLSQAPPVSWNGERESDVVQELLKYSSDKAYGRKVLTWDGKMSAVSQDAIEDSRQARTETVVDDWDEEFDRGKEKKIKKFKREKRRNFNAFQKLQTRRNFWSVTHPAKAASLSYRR
How it was run: as §1

[3] = target: T2, USP38 (UniProt Q8NB14)
T2 sequence (whole entry): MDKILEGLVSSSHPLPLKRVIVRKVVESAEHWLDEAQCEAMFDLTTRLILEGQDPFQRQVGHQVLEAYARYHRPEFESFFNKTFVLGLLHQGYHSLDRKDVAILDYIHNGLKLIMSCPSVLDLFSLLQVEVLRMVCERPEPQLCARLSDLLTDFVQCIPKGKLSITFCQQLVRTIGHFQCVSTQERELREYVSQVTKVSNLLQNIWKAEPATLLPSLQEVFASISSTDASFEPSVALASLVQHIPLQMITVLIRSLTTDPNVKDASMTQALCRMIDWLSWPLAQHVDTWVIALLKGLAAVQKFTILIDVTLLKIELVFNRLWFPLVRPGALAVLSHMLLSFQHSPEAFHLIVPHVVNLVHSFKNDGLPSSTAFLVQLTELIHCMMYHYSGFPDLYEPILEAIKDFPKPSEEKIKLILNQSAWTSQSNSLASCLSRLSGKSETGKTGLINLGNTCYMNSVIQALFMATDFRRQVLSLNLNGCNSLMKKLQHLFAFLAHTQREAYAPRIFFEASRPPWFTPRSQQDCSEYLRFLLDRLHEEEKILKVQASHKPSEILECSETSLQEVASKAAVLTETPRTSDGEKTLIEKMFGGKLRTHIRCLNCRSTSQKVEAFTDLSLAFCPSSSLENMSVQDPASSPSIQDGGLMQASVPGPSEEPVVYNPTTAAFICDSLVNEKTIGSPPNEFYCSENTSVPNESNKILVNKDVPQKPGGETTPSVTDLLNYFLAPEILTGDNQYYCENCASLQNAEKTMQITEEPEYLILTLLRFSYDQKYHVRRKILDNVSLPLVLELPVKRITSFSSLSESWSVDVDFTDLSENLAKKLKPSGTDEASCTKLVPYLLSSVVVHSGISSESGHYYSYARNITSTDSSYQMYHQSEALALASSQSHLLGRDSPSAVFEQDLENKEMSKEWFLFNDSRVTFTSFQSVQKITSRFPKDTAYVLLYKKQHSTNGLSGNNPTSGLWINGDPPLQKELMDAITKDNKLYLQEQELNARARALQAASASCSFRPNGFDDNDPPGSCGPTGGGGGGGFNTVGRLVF
How it was run: as §1

[4] = target: T3, USP39 (UniProt Q53GS9)
T3 sequence (whole entry): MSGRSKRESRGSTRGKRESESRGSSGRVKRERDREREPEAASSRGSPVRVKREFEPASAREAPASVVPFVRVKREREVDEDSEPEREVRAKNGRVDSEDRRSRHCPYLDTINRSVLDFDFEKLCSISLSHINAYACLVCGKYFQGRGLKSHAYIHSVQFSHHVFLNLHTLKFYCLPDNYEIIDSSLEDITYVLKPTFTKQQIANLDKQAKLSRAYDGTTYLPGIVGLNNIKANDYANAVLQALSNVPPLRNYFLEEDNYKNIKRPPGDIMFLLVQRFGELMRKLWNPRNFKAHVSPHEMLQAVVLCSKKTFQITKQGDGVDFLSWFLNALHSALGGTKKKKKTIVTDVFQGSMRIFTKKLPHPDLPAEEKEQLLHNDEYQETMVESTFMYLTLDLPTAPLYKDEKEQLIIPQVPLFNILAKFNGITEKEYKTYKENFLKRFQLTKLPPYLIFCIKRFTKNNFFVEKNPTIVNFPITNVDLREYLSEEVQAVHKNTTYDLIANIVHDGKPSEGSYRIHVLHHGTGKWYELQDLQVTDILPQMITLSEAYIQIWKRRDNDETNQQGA
How it was run: as §1

[5] = target: T4, USP4 (UniProt Q13107)
T4 sequence (whole entry): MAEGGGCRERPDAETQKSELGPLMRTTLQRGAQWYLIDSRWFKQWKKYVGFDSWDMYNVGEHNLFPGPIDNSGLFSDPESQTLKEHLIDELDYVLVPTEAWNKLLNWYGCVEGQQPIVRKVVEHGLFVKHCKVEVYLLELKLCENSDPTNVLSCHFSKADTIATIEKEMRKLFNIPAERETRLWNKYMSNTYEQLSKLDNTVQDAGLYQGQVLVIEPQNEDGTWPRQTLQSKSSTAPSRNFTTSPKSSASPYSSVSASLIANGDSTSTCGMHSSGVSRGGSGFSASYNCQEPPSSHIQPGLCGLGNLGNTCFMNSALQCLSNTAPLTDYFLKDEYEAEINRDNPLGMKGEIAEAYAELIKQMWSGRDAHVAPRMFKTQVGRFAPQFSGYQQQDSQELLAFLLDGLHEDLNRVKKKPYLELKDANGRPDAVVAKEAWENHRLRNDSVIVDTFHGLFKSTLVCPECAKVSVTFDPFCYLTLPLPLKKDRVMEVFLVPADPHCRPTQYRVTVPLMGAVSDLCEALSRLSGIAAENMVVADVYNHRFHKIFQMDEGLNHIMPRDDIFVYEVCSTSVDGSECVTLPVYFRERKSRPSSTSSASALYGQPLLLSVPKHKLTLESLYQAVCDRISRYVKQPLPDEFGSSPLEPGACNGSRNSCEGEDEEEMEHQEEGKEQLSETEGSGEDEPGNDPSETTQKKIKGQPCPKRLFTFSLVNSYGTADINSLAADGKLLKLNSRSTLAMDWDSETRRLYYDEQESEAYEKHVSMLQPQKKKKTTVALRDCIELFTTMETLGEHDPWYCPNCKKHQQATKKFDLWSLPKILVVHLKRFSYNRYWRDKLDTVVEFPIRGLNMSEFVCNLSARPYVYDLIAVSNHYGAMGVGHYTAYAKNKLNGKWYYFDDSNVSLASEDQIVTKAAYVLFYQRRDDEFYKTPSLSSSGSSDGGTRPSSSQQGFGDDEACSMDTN
How it was run: as §1

Measured: log2 ratio of Biotin-Ahx-Ub-VS probe labelling

USP34, sequence (Q70CQ2 whole entry, the tested form may be a part): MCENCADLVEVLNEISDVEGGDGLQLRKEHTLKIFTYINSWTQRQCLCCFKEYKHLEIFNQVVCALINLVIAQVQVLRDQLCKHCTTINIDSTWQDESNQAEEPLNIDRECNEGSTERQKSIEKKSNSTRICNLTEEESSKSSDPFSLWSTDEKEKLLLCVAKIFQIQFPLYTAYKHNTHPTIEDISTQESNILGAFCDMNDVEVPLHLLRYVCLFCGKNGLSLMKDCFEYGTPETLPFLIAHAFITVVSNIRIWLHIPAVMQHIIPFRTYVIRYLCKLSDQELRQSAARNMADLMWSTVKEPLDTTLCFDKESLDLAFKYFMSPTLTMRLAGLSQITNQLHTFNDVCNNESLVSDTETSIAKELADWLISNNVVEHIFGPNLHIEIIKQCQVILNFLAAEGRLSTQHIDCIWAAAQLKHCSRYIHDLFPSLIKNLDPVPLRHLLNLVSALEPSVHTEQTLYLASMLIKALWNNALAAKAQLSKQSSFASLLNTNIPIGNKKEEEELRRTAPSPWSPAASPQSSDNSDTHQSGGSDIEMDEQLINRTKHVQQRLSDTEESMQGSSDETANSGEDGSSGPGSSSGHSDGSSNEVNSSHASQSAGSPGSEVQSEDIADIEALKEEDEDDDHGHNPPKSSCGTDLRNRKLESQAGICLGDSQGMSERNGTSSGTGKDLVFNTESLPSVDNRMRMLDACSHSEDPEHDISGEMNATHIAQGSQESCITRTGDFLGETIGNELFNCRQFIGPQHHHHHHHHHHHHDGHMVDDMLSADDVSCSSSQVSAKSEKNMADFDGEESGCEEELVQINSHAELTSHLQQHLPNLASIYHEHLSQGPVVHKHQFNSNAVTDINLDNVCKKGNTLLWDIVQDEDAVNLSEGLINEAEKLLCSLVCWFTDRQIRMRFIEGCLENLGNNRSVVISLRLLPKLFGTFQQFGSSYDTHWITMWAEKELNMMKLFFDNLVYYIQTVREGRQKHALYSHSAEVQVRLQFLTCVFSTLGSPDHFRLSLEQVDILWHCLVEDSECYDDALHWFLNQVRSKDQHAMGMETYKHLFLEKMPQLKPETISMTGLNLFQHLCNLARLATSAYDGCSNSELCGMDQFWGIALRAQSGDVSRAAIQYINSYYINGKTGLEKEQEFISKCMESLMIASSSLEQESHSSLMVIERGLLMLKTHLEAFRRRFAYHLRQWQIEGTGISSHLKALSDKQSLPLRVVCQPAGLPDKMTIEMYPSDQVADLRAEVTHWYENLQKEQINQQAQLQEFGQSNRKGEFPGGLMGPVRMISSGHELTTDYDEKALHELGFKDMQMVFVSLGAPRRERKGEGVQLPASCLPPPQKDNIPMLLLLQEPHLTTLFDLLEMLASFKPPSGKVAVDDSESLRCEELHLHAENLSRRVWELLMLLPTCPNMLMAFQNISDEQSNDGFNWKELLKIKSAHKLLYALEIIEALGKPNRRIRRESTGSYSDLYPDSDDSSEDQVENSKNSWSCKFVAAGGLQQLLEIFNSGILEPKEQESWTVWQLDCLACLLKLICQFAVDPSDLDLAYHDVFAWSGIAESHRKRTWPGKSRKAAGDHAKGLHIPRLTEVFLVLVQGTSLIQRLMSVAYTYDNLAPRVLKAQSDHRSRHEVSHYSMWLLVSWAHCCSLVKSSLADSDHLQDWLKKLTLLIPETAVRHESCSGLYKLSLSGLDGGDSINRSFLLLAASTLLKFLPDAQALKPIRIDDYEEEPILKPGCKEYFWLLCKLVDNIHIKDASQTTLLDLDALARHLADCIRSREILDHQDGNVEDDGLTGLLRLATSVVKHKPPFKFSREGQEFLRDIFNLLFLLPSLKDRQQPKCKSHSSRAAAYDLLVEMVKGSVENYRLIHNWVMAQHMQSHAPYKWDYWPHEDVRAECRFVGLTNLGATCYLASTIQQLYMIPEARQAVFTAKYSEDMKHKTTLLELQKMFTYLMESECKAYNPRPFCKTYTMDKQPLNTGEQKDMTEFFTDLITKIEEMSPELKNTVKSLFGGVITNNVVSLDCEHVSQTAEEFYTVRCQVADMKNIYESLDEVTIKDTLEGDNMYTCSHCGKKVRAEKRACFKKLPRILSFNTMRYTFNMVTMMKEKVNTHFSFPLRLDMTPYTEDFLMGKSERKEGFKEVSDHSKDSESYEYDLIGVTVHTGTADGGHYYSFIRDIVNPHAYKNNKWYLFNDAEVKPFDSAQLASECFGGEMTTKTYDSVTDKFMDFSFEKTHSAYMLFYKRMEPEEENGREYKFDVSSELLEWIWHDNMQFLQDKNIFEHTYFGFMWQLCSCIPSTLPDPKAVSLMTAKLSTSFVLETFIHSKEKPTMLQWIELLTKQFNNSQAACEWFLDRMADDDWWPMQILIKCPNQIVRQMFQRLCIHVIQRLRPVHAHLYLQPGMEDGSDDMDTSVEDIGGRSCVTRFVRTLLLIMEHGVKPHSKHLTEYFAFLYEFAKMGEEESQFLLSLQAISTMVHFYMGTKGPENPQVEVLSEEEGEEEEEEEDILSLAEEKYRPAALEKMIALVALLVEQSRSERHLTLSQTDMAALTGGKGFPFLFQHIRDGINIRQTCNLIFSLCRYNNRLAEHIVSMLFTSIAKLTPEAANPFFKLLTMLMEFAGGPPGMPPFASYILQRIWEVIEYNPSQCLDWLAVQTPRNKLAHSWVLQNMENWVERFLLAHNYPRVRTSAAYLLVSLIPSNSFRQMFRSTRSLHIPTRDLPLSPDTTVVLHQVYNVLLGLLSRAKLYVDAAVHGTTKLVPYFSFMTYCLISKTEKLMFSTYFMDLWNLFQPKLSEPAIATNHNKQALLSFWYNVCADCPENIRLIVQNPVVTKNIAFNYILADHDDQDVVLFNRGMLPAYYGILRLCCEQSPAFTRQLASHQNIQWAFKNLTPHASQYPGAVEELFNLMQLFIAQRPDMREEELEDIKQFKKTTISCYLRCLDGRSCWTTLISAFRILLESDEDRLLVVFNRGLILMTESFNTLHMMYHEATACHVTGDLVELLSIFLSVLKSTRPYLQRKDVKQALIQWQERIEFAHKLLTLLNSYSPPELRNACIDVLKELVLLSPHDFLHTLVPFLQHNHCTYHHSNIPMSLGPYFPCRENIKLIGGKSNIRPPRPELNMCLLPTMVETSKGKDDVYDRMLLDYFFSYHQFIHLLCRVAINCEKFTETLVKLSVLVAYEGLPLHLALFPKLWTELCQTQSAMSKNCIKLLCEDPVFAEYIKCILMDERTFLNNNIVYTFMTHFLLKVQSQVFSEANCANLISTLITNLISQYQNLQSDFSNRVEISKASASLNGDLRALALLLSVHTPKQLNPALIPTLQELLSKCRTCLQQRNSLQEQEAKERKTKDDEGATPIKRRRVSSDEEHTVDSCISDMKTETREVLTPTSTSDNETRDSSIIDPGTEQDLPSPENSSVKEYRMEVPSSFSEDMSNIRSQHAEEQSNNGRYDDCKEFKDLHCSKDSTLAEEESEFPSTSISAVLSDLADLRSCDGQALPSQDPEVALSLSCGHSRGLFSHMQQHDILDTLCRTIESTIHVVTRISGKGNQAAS

CC(NC(=O)CCl)c1cccc(Cl)c1 (stereo not given)
inactive: [1] -0.653 | [2] -0.283 | [3] -0.175 | [4] -0.294 | [5] -0.239

— the supplement of paper PMC11732987, “Enantioselective OTUD7B fragment discovery through chemoproteomics screening and high-throughput optimisation” (Communications Chemistry, 2025)
